Data taken from PubChem BioAssay (NCATS).
Results filed as inconclusive are left out. Values without a mark were called inactive. Activity calls are given as the source filed them. The call rests on the fitted dose curve; in most records, active means well fitted activation curve with a large enough effect; inconclusive means small, poorly fitted or top-dose-only effect; inactive means flat fitted curve, though single readings scatter.

Target: D(1A) dopamine receptor (Homo sapiens) (UniProt P21728)
Sequence (P21728 whole entry, looked up): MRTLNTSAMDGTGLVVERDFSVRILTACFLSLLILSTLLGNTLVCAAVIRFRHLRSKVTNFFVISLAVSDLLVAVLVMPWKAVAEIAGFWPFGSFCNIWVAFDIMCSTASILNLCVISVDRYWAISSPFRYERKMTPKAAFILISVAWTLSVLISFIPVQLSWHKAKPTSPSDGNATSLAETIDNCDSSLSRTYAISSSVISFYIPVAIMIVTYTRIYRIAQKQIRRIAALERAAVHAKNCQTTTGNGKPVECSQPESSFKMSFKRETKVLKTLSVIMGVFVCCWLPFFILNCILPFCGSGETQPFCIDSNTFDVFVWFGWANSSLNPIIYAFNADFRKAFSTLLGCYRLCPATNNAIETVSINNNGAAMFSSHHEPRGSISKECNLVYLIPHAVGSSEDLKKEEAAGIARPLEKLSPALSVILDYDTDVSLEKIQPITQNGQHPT
Experiment: HTS Assay for Allosteric Agonists of the Human D1 Dopamine Receptor: Primary Screen for Agonists (AID 488981); on activation: 0% is about no effect
Settings: Inducible HEK293 T-REx D1 cells, calcium-flux fluorescence, 180 s kinetic; series mostly up to 41.8 µM; activation: at the top concentration
Excerpt: Dopamine receptors (DARs) are involved in the etiology and/or therapy of a number of neuropsychiatric and endocrine disorders. For instance, all receptor-based antiparkinsonian drugs work via stimulating the […] DAR subtype whereas all FDA-approved antipsychotic agents are antagonists of this receptor. […] There are three different types of allosteric modulators that we are seeking, two of which will stimulate or augment receptor signaling, allosteric agonists and potentiators, while the third, allosteric antagonists, will attenuate receptor signaling. The present primary screening assay measures compound agonism by tracking calcium flux in a […], inducible Hek293 Trex D1 cell line.
Freshly passaged cells are plated in 1536 well black, clear bottom plates at a density of 4000 cells/well in 3 ul of complete media containing 1x tetracycline inducer. After an overnight incubation at 30 C in 5% CO2, cells are loaded with 2 ul of the no wash Calcium Assay Kit (ABD Bioquest) and incubated at room temperature for 30 to 90 minutes. A 10 cycle (1 second/cycle) baseline measurement is taken and then the FDSS online 1536 pintool delivers 23 nl of compound library (as well as dopamine controls) to the plate. The plate is measured for kinetically at 1 cycle/sec for 180 seconds and is considered to be the agonist portion of the assay (eg, compounds which activate a positive calcium response during this portion are flagged as potential agonists). Following the 180 second read, 1 ul of an EC20 of dopamine is delivered by an onboard pipette head. Measurements are taken kinetically for an additional 180 seconds.
Potency means the concentration at half of the fitted maximal effect.

Structure (SMILES) | activation [%] | Potency
Cn1c(=O)c2[nH]c(-c3ccc(S(=O)(=O)O)cc3)nc2n(C)c1=O | -0.635 | –
COc1ccccc1N1CCN(CCCCNC(=O)c2ccc3ccccc3c2)CC1 | 23.4 | –
Cc1nc2n(c(=O)c1CCN1CCC(c3noc4cc(F)ccc34)CC1)CCCC2O (stereo not given) | 0.529 | –
CN1CCN(c2nc3cc(C(F)(F)F)ccc3n3cccc23)CC1 | 2.33 | –
NCC(O)C1CCCCCCC1 (stereo not given) | 8.25 | –
CC(C)C[C@H](NC(=O)C1OC1C(=O)O)C(=O)NCCCCN=C(N)N (stereo not given in full) | -0.582 | –
COc1ccc(CCN(C)CCc2ccc(OC)c(OC)c2)cc1OC | 0.211 | –
C[C@]12C=CC(=O)C=C1CC[C@@H]1C2=CC[C@]2(C)[C@@H](C(=O)CN3CCN(c4cc(N5CCCC5)nc(N5CCCC5)n4)CC3)CC[C@@H]12 | 3.49 | –
CC(C)(CO)Cc1cc(C(C)(C)C)c(O)c(C(C)(C)C)c1 | – | 15.8 µM (active)
OC[C@H]1O[C@@H](n2cnc3cncnc32)[C@H](O)[C@@H]1O | -0.688 | –
NC(N)=[N+]1CCc2ccccc2C1 | -0.635 | –
[Li+] | -0.106 | –
Nc1ncnc2c1ncn2C1CCCC1 | -0.423 | –
O=C(O)CCC(=O)N1CCCC1C(=O)O (stereo not given) | -0.74 | –
O=c1[nH]c2ccccc2c2ccccc12 | -1.11 | –
CC1CNCCN1S(=O)(=O)c1cccc2cnccc12 (stereo not given) | -0.106 | –
CCCCS(=N)(=O)CC[C@H](N)C(=O)O (stereo not given in full) | -1.16 | –
COC(=O)[C@H](NC(=O)c1cc(-c2ccccc2)nc2ccccc12)c1ccccc1 | 9.62 | –
Nc1ccc(-c2ccc3ccccc3n2)cc1 | 5.87 | –
N[C@@H](CS(=O)O)C(=O)O | 0.317 | –

Structure (SMILES) | activation [%] | Potency
NCCCNCCCCNCCCN | -0.952 | –
CCCCCCN(CCCCCC)C(=O)Cc1c(-c2ccc(F)cc2)[nH]c2ccccc12 | 4.81 | –
CC1CCN=C(N)S1 (stereo not given) | -0.106 | –
O=C(c1ccc2c(c1)OCCO2)N1CCCCC1 | 3.01 | –
NC(N)=NC(N)=Nc1ccccc1 | -0.211 | –
COc1ccc(-c2ccc(N)[n+](CCCC(=O)O)n2)cc1 | -0.476 | –
Cc1cccc(C)c1OCC(N)C(C)C (stereo not given) | 11.5 | –
Oc1ccc(/C=C/c2ccc(/C=C/c3ccc(O)cc3)c(Br)c2)cc1 | 2.17 | –
O=C(O)c1cccnc1C(=O)O | -1.59 | –
Cn1c(=O)[nH]c2ncn(C)c2c1=O | 0.106 | –
O=C1OC(=O)C2C3CCC(O3)C12 (stereo not given) | 0 | –
NC/C=C\C(=O)O | -0.37 | –
Nc1ncnc2c1nc(Br)n2C1OC2COP(=O)(O)O[C@@H]2C1O (stereo not given in full) | -0.159 | –
NCCNS(=O)(=O)c1cccc2c(Cl)cccc12 | 3.7 | –
CC(N)(Cc1ccc(O)cc1)C(=O)O (stereo not given) | 1.06 | –
COCc1nc2c([nH]1)c(=O)n(C)c(=O)n2CC(C)C | -0.529 | –
CCCn1c(=O)c2c(ncn2C)n(CCC)c1=O | -1.37 | –
Cn1ccnc1 | 0.159 | –
CC(C)Cn1c(=O)n(C)c(=O)c2[nH]cnc21 | -0.159 | –
NC(=O)c1ccccc1 | -0.264 | –
